Test results from the supplement of paper PMC3334620.
Over roughly 33,000 sequences, “E-score (-0.5 to 0.5)” has its median near -0.053; the highest 2% begin near 0.37. Only a selection was taken, and the highest values are over-represented in it overall.

Target: Hap1 (UniProt P0CE41)
Assay: PBM E-score (8-mer binding enrichment) (E-score (-0.5 to 0.5)); higher = stronger / more preferred TF binding
Conditions: protein concentration: 200 nM; construct: GST-DNA-binding domain
In short: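 Bound GST-tagged yeast transcription factors, applied at about 100-200 nM to double-stranded universal all-10-mer Agilent arrays, were detected with fluorescent anti-GST. Scans were normalised with masliner. A modified Wilcoxon-Mann-Whitney statistic, the E-score, was assigned to each ungapped eight-base word pooled with its reverse complement by the Universal PBM Analysis Suite.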

Sequence of UniProt P0CE41 (P0CE41 whole entry): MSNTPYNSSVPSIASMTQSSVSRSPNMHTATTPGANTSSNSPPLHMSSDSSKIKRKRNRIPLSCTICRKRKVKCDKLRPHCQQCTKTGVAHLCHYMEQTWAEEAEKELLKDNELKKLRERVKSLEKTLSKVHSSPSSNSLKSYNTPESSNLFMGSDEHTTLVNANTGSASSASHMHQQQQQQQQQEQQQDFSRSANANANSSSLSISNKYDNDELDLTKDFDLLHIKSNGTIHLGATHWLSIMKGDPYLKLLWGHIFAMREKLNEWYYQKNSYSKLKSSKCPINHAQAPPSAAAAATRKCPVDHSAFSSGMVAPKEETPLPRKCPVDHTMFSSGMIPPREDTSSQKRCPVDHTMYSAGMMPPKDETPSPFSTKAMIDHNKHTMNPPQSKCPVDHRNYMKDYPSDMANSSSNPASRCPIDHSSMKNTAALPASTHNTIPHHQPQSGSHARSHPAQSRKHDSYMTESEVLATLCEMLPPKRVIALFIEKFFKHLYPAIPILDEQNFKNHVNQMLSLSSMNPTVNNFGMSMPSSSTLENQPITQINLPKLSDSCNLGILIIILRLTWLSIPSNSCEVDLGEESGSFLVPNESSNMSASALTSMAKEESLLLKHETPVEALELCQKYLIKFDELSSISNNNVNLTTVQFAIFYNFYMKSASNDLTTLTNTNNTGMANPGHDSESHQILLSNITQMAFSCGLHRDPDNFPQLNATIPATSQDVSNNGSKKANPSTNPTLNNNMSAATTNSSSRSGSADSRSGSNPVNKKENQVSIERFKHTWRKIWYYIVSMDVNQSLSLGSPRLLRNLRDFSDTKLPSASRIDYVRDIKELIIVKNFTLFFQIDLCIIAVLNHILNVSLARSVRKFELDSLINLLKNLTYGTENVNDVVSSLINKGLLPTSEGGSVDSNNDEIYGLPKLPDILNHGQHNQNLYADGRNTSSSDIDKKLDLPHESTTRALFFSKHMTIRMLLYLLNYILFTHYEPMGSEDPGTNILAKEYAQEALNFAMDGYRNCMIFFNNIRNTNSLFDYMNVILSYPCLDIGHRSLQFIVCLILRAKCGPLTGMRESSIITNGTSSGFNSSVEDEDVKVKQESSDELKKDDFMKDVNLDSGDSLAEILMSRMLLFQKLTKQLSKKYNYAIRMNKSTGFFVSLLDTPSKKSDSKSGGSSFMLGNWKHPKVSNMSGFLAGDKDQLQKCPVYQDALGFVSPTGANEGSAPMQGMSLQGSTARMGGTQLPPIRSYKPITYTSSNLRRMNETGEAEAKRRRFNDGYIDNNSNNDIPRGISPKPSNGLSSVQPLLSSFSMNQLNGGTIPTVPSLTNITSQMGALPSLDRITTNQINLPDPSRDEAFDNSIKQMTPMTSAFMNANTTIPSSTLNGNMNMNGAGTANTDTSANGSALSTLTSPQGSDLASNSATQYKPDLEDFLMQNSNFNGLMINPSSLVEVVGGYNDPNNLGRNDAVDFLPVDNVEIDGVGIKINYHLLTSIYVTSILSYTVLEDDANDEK

Sequence | PBM E-score
ACGCCCGC | 0.183
CGGCCTGA | 0.183
GGGCGGTA | 0.315
ACTCGGAT | 0.311
CGCGTCAC | -0.174
AGCGGCCG | 0.325
AGCGGAGA | 0.276
AAGGCCCG | 0.196
AGCAATAC | -0.0164
AACGGCCG | 0.405
ATGTCCCC | 0.0493
CTCCGAAA | 0.41
ATCACCGG | 0.382
TACCGGTA | 0.441
ACCTCGGA | 0.384
GGCTAAAA | 0.0064
GACCGGAA | 0.361
GCGGACAA | 0.304
AGTCCGCG | 0.297
AAATCCGG | 0.475
CCCAGCCC | -0.174
GCCGGCGA | 0.364
AGCGGTCG | 0.123
ACCTCCGT | 0.286
ACGCCGCC | 0.256

Sequence | PBM E-score
AGCCTCCA | -0.219
CTGGTTTA | -0.309
AGGAATGC | -0.253
TACCGAGA | 0.209
CCGGAATC | 0.416
ACCAGGAT | 0.0532
CTTGGTAC | -0.213
CGGGCCCG | 0.419
ACGGGCCA | 0.226
ACGCCCGG | 0.377
CTATTTCC | 0.397
AAACGTCG | 0.00491
CCGGGTTA | 0.37
ATTTCGGA | 0.415
GGGCGGAC | 0.279
TACCTCCA | -0.176
AGGGAACG | -0.0997
ATCACCTG | -0.158
ACCGAGCT | 0.294
GGCCCGGA | 0.409
CCCTAGCC | -0.138
CGGATATA | 0.482
CAGTCCGC | 0.0912
ATCTAGCG | 0.00616
GAACCCGA | 0.23

Sequence | PBM E-score
ACTCCGTC | 0.3
ATTCCGAC | 0.307
CGGATTTA | 0.489
ATCCCGGC | 0.339
GGATATAC | 0.319
CGATATAA | 0.308
AGGTTTTA | 0.0786
AGGGATGG | 0.00107
CGGAGGAG | 0.284
CCGCCTTA | -0.0179
GCGGCCGA | 0.335
CATTCGGA | 0.321
ATCGTCCC | 0.0149
AGATTATA | -0.0616
ATTGTCCC | 0.0458
AGTTCCGG | 0.394
AATCGGCA | 0.224
GCATCGGC | 0.225
ATCAAGAG | -0.172
GGATTTAA | 0.444
CTCCGGGC | 0.341
CATCGCCG | 0.293
CTCTACAA | -0.178
AAGCCGTC | 0.27
CTTTAACC | -0.0789

Sequence | PBM E-score
AGTGGAAC | 0.0266
ACCCGATC | 0.244
ACGGGCCG | 0.29
AGGCGTAT | -0.311
GGACCGCA | 0.186
TGGTACAA | -0.376
AATATCGA | 0.0281
TCTCCCAA | -0.0542
AGAAGGAG | -0.248
ACTCGGAG | 0.305
CACGCTAA | -0.0232
GGCTCTAC | 0.0591
ACCCATGC | -0.249
AGGTGAAG | -0.184
ATCCGAAC | 0.355
AACCGGTG | 0.329
CTAACGGA | 0.38
ACGGCTGG | 0.00715
CCGGCGGC | 0.364
CATCCGCA | 0.224
ACCGAAAC | 0.323
GATGGTGC | -0.29
CGCACACA | -0.0394
GCGTTGAC | -0.207
AGTGCACT | -0.0451

Sequence | PBM E-score
TCCGTTAA | 0.408
AATCGGAA | 0.364
CACCGGTC | 0.227
AAATTCTA | -0.166
ATGAGTTA | -0.207
ATCGGCAG | 0.315
GCGGCAAC | 0.00981
ATCCGGCG | 0.355
ACTGATAG | -0.267
ACTTCGGG | 0.247
AAGGATGG | -0.188
AATGCCGC | 0.295
CTCGCAAC | -0.237
ACCCCCGG | 0.368
ATCCGTCA | 0.212
CAACTGTA | -0.234
ACCGAGCA | 0.359
ACCGGTAG | 0.228
CCACTCCC | 0.119
GCGTTGCA | 0.0308
AAGGCCGA | 0.435
CGGTTGAG | 0.18
CCATTCAA | -0.16
AGGACGAA | 0.128
CCGATAAA | 0.461

Sequence | PBM E-score
CAGCTCCG | 0.299
CAACTGGG | -0.122
GAAACGGA | 0.277
GCCCGGGC | 0.434
TGAATTAA | -0.0149
GGTGTGGA | -0.00568
CGGTCATC | 0.192
CGAATTAC | 0.15
CCGGAACA | 0.376
AGTTTGTC | -0.117
GCTCCTAC | -0.0888
GGGGCGTA | 0.00742
AGCCCGAA | 0.3
AGAAAAAG | -0.0187
GTCCGCTA | 0.37
CCCGACCG | 0.379
TCCCGGGA | 0.392
AGGTCGCA | 0.101
CCGGTGGA | 0.39
CGGCTATA | 0.383
AGTAGCGG | 0.216
AACGTCCA | -0.0731
GGATACAC | 0.132
CTCGGACC | 0.375
AGACGCGG | 0.0872

Sequence | PBM E-score
GAACTGTA | -0.00641
ACGATAGC | 0.0603
CCTCTTTA | -0.303
GGGATTTA | 0.327
GAGGCCAA | -0.0324
ATACCCCG | 0.346
ATCTCTCC | -0.0103
ATCGGACC | 0.4
AGGACCTA | 0.095
TACCGGGA | 0.387
CGGTCCGC | 0.317
CTGCTCCA | -0.239
ACTTCTGG | -0.297
AATGGTCA | -0.179
CTCCGATA | 0.432
AGTCCAAA | -0.119
GCGGAGAA | 0.349
ATCCCGGA | 0.36
ACGGCCTG | -0.0121
GAGGAGAC | -0.0943
GAACCGTA | 0.0759
CATCCAGG | -0.183
